# Experimental data: article PMC5540273 (PLoS ONE, 2017)
# Where two headings read alike, the source gives them in different places.
# Assays:
# [1] = tested on: DYRK1B; conditions: n = 1
# [2] = tested on: DYRK2; conditions: concentration: 1 μM, replicates: in singlicate; n = 1
# [3] = tested on: EGFR; conditions: concentration: 1 μM, replicates: in singlicate; n = 1
# [4] = tested on: EIF2AK1; conditions: n = 1
# [5] = tested on: EPHA1; conditions: concentration: 1 μM, replicates: in singlicate; n = 1
# [6] = tested on: EPHA2; conditions: concentration: 1 μM, replicates: in singlicate; n = 1
# [7] = tested on: EPHA3; conditions: concentration: 1 μM, replicates: in singlicate; n = 1
# [8] = tested on: EPHA4; conditions: concentration: 1 μM, replicates: in singlicate; n = 1
# [9] = tested on: EPHA5; conditions: concentration: 1 μM, replicates: in singlicate; n = 1
# [10] = tested on: EPHA6; conditions: n = 1
# [11] = tested on: EPHA7; conditions: concentration: 1 μM, replicates: in singlicate; n = 1
# [12] = tested on: EPHA8; conditions: concentration: 1 μM, replicates: in singlicate; n = 1
# [13] = tested on: EPHB1; conditions: concentration: 1 μM, replicates: in singlicate; n = 1
# [14] = tested on: EPHB2; conditions: concentration: 1 μM, replicates: in singlicate; n = 1
# [15] = tested on: EPHB3; conditions: concentration: 1 μM, replicates: in singlicate; n = 1
# [16] = tested on: EPHB4; conditions: concentration: 1 μM, replicates: in singlicate; n = 1
# [17] = tested on: EPHB6; conditions: concentration: 1 μM, replicates: in singlicate; n = 1
# [18] = tested on: ERBB2; conditions: concentration: 1 μM, replicates: in singlicate; n = 1
# [19] = tested on: ERBB3; conditions: concentration: 1 μM, replicates: in singlicate; n = 1
# [20] = tested on: ERBB4; conditions: concentration: 1 μM, replicates: in singlicate; n = 1
# [21] = concentration: 1 μM, replicates: in singlicate
# 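Note: KINOMEscan kinase panel screen.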
compound,measurement,setting,value
O=C(Nc1n[nH]c2nc(-c3ccccc3)ccc12)C1CC1 [SB-708999],%Inh,[1]; [21],0%
same,%Inh,[2],12%
same,%Inh,[3],1%
same,%Inh,[4]; [21],0%
same,%Inh,[5],15%
same,%Inh,[6],15%
same,%Inh,[7],0%
same,%Inh,[8],0%
same,%Inh,[9],2%
same,%Inh,[10]; [21],0%
same,%Inh,[11],7%
same,%Inh,[12],9%
same,%Inh,[13],0%
same,%Inh,[14],20%
same,%Inh,[15],11%
same,%Inh,[16],3%
same,%Inh,[17],41%
same,%Inh,[18],35%
same,%Inh,[19],67%
same,%Inh,[20],0%
Cl.O=C(Nc1ccc(Oc2ccc3[nH]c(NC(=O)c4ccco4)nc3c2)cc1)Nc1cc(C(F)(F)F)ccc1F [GW683134],%Inh,[1]; [21],6%
same,%Inh,[2],0%
same,%Inh,[3],44%
same,%Inh,[4]; [21],4%
same,%Inh,[5],91.8%
same,%Inh,[6],95.2%
same,%Inh,[7],20%
same,%Inh,[8],93.6%
same,%Inh,[9],48%
same,%Inh,[10]; [21],96.4%
same,%Inh,[11],86%
same,%Inh,[12],99.5%
same,%Inh,[13],70%
same,%Inh,[14],72%
same,%Inh,[15],24%
same,%Inh,[16],60%
same,%Inh,[17],93.7%
same,%Inh,[18],9%
same,%Inh,[19],0%
same,%Inh,[20],29%
c1ccc(Oc2ccc(Nc3ccnc4cc(-c5ccc(CN6CCCCC6)o5)ccc34)cc2)nc1 [GW567143],%Inh,[1]; [21],0%
same,%Inh,[2],10%
same,%Inh,[3],55%
same,%Inh,[4]; [21],0%
same,%Inh,[5],78%
same,%Inh,[6],0%
same,%Inh,[7],6%
same,%Inh,[8],3%
same,%Inh,[9],0%
same,%Inh,[10]; [21],0%
same,%Inh,[11],0%
same,%Inh,[12],12%
same,%Inh,[13],6%
same,%Inh,[14],0%
same,%Inh,[15],4%
same,%Inh,[16],7%
same,%Inh,[17],66%
same,%Inh,[18],18%
same,%Inh,[19],96%
same,%Inh,[20],51%
Cn1cc(-c2ccc3c(c2)CCN3C(=O)Cc2cc(F)cc(F)c2F)c2c(N)ncnc21 [GSK2634140],%Inh,[1]; [21],4%
same,%Inh,[2],5%
same,%Inh,[3],16%
same,%Inh,[4]; [21],80%
same,%Inh,[5],4%
same,%Inh,[6],9%
same,%Inh,[7],0%
same,%Inh,[8],6%
same,%Inh,[9],0%
same,%Inh,[10]; [21],1%
same,%Inh,[11],3%
same,%Inh,[12],8%
same,%Inh,[13],14%
same,%Inh,[14],0%
same,%Inh,[15],11%
same,%Inh,[16],0%
same,%Inh,[17],87%
same,%Inh,[18],31%
same,%Inh,[19],0%
same,%Inh,[20],41%
Cn1cc(-c2cnc(N)c3c(-c4ccc5c(c4)CCN5C(=O)Cc4ccccc4)csc23)cn1 [GSK2593074],%Inh,[1]; 1 µM,0%
same,%Inh,[2],8%
same,%Inh,[3],3%
same,%Inh,[4]; 1 µM,7%
same,%Inh,[5],11%
same,%Inh,[6],0%
same,%Inh,[7],0%
same,%Inh,[8],11%
same,%Inh,[9],0%
same,%Inh,[10]; 1 µM,11%
same,%Inh,[11],6%
same,%Inh,[12],8%
same,%Inh,[13],6%
same,%Inh,[14],2%
same,%Inh,[15],4%
same,%Inh,[16],9%
same,%Inh,[17],98.3%
same,%Inh,[18],0%
same,%Inh,[19],4%
same,%Inh,[20],0%
Cl.Cl.NCC(NC(=O)c1cc(-c2cccnc2)c(-c2ccnc3[nH]ccc23)s1)c1ccccc1 (centres unmarked) [GSK1323434],%Inh,[1]; [21],17%
same,%Inh,[2],33%
same,%Inh,[3],72%
same,%Inh,[4]; [21],0%
same,%Inh,[5],4%
same,%Inh,[6],10%
same,%Inh,[7],40%
same,%Inh,[8],0%
same,%Inh,[9],0%
same,%Inh,[10]; [21],2%
same,%Inh,[11],17%
same,%Inh,[12],33%
same,%Inh,[13],23%
same,%Inh,[14],22%
same,%Inh,[15],0%
same,%Inh,[16],18%
same,%Inh,[17],21%
same,%Inh,[18],58%
same,%Inh,[19],1%
same,%Inh,[20],48%
Cc1ccc(O)cc1Nc1ccnc2ccc(C(C)(C)C)cc12 [GW856805],%Inh,[1]; [21],19%
same,%Inh,[2],19%
same,%Inh,[3],37%
same,%Inh,[4]; [21],44%
same,%Inh,[5],99%
same,%Inh,[6],92.9%
same,%Inh,[7],71%
same,%Inh,[8],91.3%
same,%Inh,[9],99.3%
same,%Inh,[10]; [21],79%
same,%Inh,[11],0%
same,%Inh,[12],98.2%
same,%Inh,[13],97.4%
same,%Inh,[14],92.5%
same,%Inh,[15],100%
same,%Inh,[16],97.1%
same,%Inh,[17],24%
same,%Inh,[18],32%
same,%Inh,[19],15%
same,%Inh,[20],24%
CCNc1nccc(-c2c(-c3ccc(F)cc3)ncn2C2CCN(C)CC2)n1,%Inh,[1]; [21],0%
same,%Inh,[2],100%
same,%Inh,[3],0%
same,%Inh,[4]; [21],0%
same,%Inh,[5],0%
same,%Inh,[6],0%
same,%Inh,[7],0%
same,%Inh,[8],5%
same,%Inh,[9],0%
same,%Inh,[10]; [21],0%
same,%Inh,[11],0%
same,%Inh,[12],0%
same,%Inh,[13],0%
same,%Inh,[14],0%
same,%Inh,[15],0%
same,%Inh,[16],0%
same,%Inh,[17],9%
same,%Inh,[18],0%
same,%Inh,[19],9%
same,%Inh,[20],0%
COC(=O)Nc1nc2ccc(Oc3ccc(CC(=O)Nc4cc(C(F)(F)F)ccc4F)cc3)cc2[nH]1 [GW680903],%Inh,[1]; [21],8%
same,%Inh,[2],0%
same,%Inh,[3],30%
same,%Inh,[4]; [21],3%
same,%Inh,[5],12%
same,%Inh,[6],54%
same,%Inh,[7],100%
same,%Inh,[8],21%
same,%Inh,[9],0%
same,%Inh,[10]; [21],34%
same,%Inh,[11],9%
same,%Inh,[12],64%
same,%Inh,[13],32%
same,%Inh,[14],26%
same,%Inh,[15],9%
same,%Inh,[16],20%
same,%Inh,[17],22%
same,%Inh,[18],30%
same,%Inh,[19],12%
same,%Inh,[20],7%
CN(c1ccc(NC(=O)Nc2cccc(Cl)c2)cc1)c1ccnc(N)n1.Cl [GW830707],%Inh,[1]; [21],14%
same,%Inh,[2],14%
same,%Inh,[3],10%
same,%Inh,[4]; [21],0%
same,%Inh,[5],8%
same,%Inh,[6],18%
same,%Inh,[7],15%
same,%Inh,[8],17%
same,%Inh,[9],33%
same,%Inh,[10]; [21],48%
same,%Inh,[11],40%
same,%Inh,[12],22%
same,%Inh,[13],34%
same,%Inh,[14],36%
same,%Inh,[15],62%
same,%Inh,[16],61%
same,%Inh,[17],76%
same,%Inh,[18],0%
same,%Inh,[19],17%
same,%Inh,[20],29%
